# D2 ag-1: agonists of human D2 dopamine receptor; P14416; AID 485358; activation, % at 2 µM; 0.53% of 340,000 active; HEK293 T-REx D2 cells, calcium flux agonist mode;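 active means activation over 3 SD above normal in the single-dose calcium agonist read, cut at about 30% in these data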; further: 0% is about no effect
# Target sequence (P14416 whole entry, looked up): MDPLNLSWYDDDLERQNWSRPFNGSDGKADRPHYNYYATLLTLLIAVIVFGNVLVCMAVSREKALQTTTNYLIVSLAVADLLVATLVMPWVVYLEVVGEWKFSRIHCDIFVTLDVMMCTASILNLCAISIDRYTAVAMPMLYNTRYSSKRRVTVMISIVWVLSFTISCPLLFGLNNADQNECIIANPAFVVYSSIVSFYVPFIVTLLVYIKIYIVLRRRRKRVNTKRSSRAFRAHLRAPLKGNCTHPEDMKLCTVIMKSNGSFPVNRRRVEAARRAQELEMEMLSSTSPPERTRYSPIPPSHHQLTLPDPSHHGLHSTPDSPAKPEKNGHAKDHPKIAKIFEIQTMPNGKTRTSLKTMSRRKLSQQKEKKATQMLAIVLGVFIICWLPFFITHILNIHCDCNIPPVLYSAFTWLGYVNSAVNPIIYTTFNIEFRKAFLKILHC
#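 Tetracycline-induced HEK293 T-REx cells with force-coupled D2 receptor, plated overnight at 30 C, loaded with no-wash calcium dye. After a 10 s baseline, compound was pin-added and calcium flux read kinetically for 180 s; calcium rises flagged agonists.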
# D2 PAM-1: positive allosteric modulators of human D2 dopamine receptor | P14416 | potentiation, % at 10 µM | HEK293 T-REx D2, calcium flux, EC20 dopamine potentiation | 0.34% of 340,000 active;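 active means potentiation over 3 SD above the plate norm, cut at about 30% in these data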; further: 0% is about no effect
#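 Using a no-wash calcium dye in inducible, force-coupled HEK293 Trex cells expressing D2, we tracked fluorescence each second for 180 s after compound, then for 180 s after EC20 dopamine to detect augmented signalling.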
# D2 antag: D2 dopamine receptor (human) antagonism; P14416; HEK293 TREx D2 cells, calcium flux, dopamine EC80; inhibition, % at 10 µM; 2% of 340,000 active; AID 485344; in the data active means inhibition above about 30%; inactive means below that, where a call was filed; further: 0% is about no effect
#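 Calcium mobilization kinetics were recorded at 1 s intervals in tetracycline-induced HEK293 T-REx D2 cells, first for 180 s after compound addition and then 180 s after EC80 dopamine.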
# D2 ag-2: agonists of human D2 dopamine receptor (beta-arrestin); P14416; DiscoveRx PathHunter D2 beta-arrestin, luminescence, 90 min; 100% = 57 uM dopamine signal; activation, % (concentration not given with the values); 0.084% of 360,000 active; in the data active means activation above about 40%
#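 Agonist mode: compounds alone added to overnight-plated D2 PathHunter cells for 90 min at 37 C, with 57 uM final dopamine (EC100) defining full response. Beta-arrestin recruitment detected by chemiluminescent reagent, read after 1 h at ambient temperature.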
# D2 PAM-2: positive allosteric modulators of human D2 dopamine receptor; potentiation, % (no concentration beside the values); DiscoveRx D2 beta-arrestin cells, luminescence, 90 min; 100% = 57 uM dopamine signal; P14416; 0.23% of 360,000 active; AID 624464; in the data active means potentiation above about 50%
#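 PathHunter beta-arrestin assay in DiscoveRx D2 cells. Compounds were added with an EC20 of dopamine (50 nM final) for 90 min at 37 deg C. Luminescence was read 1 h after detection reagent, with 57 uM dopamine as the EC100 control.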
# Numbers without * were called inactive; · = not tested or not shown. In the library only some 2.4% were active in any assay of this set; here they are far more common.
SMILES,D2 ag-1,D2 PAM-1,D2 antag,D2 ag-2,D2 PAM-2
Cc1ccc(-c2ccc([C@H]3[C@H]4C=CC[C@@H](C)[C@@H]4C(=O)N3Cc3ccccc3)c(F)c2)cc1,1,-4,33*,-6,-9
Cc1ccc2[nH]c3c(=O)n(CC(=O)NCCCN4CCN(c5ccc(F)cc5)CC4)ncc3c2c1,0,-6,63*,-3,-30
Cc1cc2c(cc1C)NC(c1c(C)n(C)n(-c3ccccc3)c1=O)C1=C(CC(C)(C)CC1=O)N2 (configuration not stated),34*,8,13,-19,-70
Cc1ccc(Cl)c(OCCN2CCCC(C)C2)c1 (configuration not stated),3,-19,53*,-2,-27
O=C(CSc1nc2[nH]c(=O)cc(O)c2s1)NCCc1ccccc1,0,17,0,2,-14
O=C(COC(=O)CC1SC(N2CCCC2)=NC1=O)Nc1ccc(Br)cc1 (configuration not stated),-1,6,31*,-4,-13
CN(C)CCCCOc1ccccc1F,0,-6,-1,-2,-13
CCCOC(=O)c1cccc(Nc2nc(CCC)cc(=O)[nH]2)c1,4,-13,·,·,·
COc1cccc(S(=O)(=O)Nc2cccc(C(=O)N3CCCC3)c2)c1,0,-1,-3,6,-5
CC(=O)O[C@]1(C(C)=O)CC[C@H]2[C@@H]3C=C(Cl)C4=CC(=O)[C@@H]5C[C@@H]5[C@]4(C)[C@H]3CC[C@@]21C,1,6,40*,-3,-5
Cc1nn(-c2ccc(N3CCOCC3)nn2)c(C)c1CCC(=O)NCc1ccc(OC(C)C)cc1,-1,3,·,·,·
O=C(Cc1cccs1)NCCCc1ccccc1,0,-12,69*,3,13
CCOc1ccc(C(=O)N2CCC(c3nnc(-c4ccccc4OC)o3)CC2)cc1,-1,14,·,·,·
COC(=O)c1cn(CC(=O)N2C(C)CCCC2C)c2ccccc12 (configuration not stated),1,-9,5,-3,8
NC(=O)c1ccccc1NC(=O)CC12CC3CC(CC(Br)(C3)C1)C2,5,36*,-5,-1,-5
CC(=O)NC/C(C)=N\Nc1ccc([N+](=O)[O-])cc1,3,1,3,-1,-1
CNC(=S)NC1CC2CCCC(C1)N2Cc1ccc(C)cc1 (configuration not stated),0,-25,81*,-4,-20
CCOc1cccc(CN2CCCC(C(=O)c3cc(Cl)ccc3OC)C2)c1O (configuration not stated),1,-20,66*,2,-22
Cc1cc(=O)oc2cc(OCC(=O)N3CCCC3)ccc12,·,·,·,-3,-5
COCC(=O)N(Cc1cc2ccc(C)c(C)c2n2nnnc12)C1CCCC1,0,37*,8,1,-3
CCOC(=O)C1CCN(c2c(NCCN3CCN(c4ccccc4)CC3)c(=O)c2=O)CC1,37*,-18,-7,-4,-7
CC1CCC(Nc2nc3c(-c4cccc(C(F)(F)F)c4)nnn3c3ccccc23)CC1 (configuration not stated),·,21,·,·,·
CCc1ccc(C(=O)c2cn(CC(=O)NCCc3ccccc3)c3nc(C)ccc3c2=O)cc1,·,4,·,·,·
Cc1cc(Cl)ccc1OC(C)C(=O)NCCc1ccc2c(c1)OCCO2 (configuration not stated),1,-7,64*,-3,-5
CC(NC(=O)CSc1nnc(-c2cccc(S(=O)(=O)N3CCCCC3)c2)o1)C12CC3CC(CC(C3)C1)C2 (configuration not stated),·,12,·,1,58*
SMILES,D2 ag-1,D2 PAM-1,D2 antag,D2 ag-2,D2 PAM-2
CC(C)(C)OC(=O)N1CCC(c2c(C(=O)NCC3CCN(C4CCCC4)C3)cnn2-c2ccccc2Cl)CC1 (configuration not stated),-1,5,46*,0,-9
COC(=O)Nc1ccc(C)cc1NC(=O)OC,1,-5,-9,-2,13
Cn1c(NCCO)nc2c(c1=O)C1(CCCCC1)Cc1ccccc1-2,2,-8,68*,-6,-15
COc1ccc(N2C(=O)Cc3cc(OC)c(OC)cc3C2c2ccc(F)cc2)cc1 (configuration not stated),1,-5,·,·,·
CCOC(=O)c1ccc(NC(=O)c2c(NCc3ccc(OC)c(OC)c3OC)sc3c2CCC(C)C3)cc1 (configuration not stated),-1,1,·,·,·
CCCc1cc(=O)[nH]c(Nc2ccccc2O)n1,1,-4,·,·,·
O=C(c1c2c(nc3ccccc13)C(=O)N(C1CCCCC1)C2)N1CCN(c2ccc(F)cc2)CC1,0,11,·,·,·

# Assay outcomes deposited in PubChem by National Center for Advancing Translational Sciences (NCATS).
